For some assays here: Results with a measured potency or affinity are listed apart. Activity calls are given as the source filed them.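 Rule for the calls, unless noted: active = calcium signal cut by more than 3 SD below the full-agonist control yet still positive, in both repeats and the earlier primary screen; inactive = the rest.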
Assays:
[1] = system: TRPC4 beta (transient receptor potential cation channel C4), mouse; assay: TRPC4 cation channel opening, retest – cell-based, Fluo4 calcium, HEK293 TRPC4beta/mu-opioid, duplicates, 10 µM, confirmation (AID 2426;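 active = fluorescence ratio normalized to control raised more than 50% in primary screen plus both repeat runs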;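 note: percent rise of integrated ratio over buffer wells lacking compound which define 0%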); conditions: Fluo4 calcium fluorescence, at 10 µM; hits give high values
[2] = system: transient receptor potential cation channel C4 beta (TRPC4), mouse; assay: TRPC4 cation channel opening, second retest – cell-based, second round, Fluo4, HEK293 TRPC4beta/mu-opioid, 1 µM, confirmation (AID 2461;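 active = primary screen active and over 50% activation in each of two duplicate runs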;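 for activation: 0% = wells without test compound as baseline of integrated fluorescence ratio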); conditions: Fluo4 calcium fluorescence, at 1 µM; hits give high values
[3] = system: TRPC4 (transient receptor potential cation channel C4 beta), mouse; assay: potentiation of DAMGO EC20 TRPC4 response – cell-based, second round, Fluo-4, HEK293 TRPC4beta/mu-opioid, 1 µM, confirmation (AID 2554;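 active = primary screen hit whose fluorescence ratio, in both repeats, exceeds the weak agonist control mean by 3 SD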); conditions: DAMGO EC20, Fluo-4 calcium flux, at 1 µM; hits give high values
[4] = system: TRPC4 beta (transient receptor potential cation channel C4), mouse; assay: potentiation of DAMGO EC20 TRPC4 response – cell-based, Fluo-4, HEK293 TRPC4beta/mu-opioid, confirmation (AID 2555;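 active = primary screen hit whose calcium fluorescence ratio, in both repeats, exceeds the weak agonist control mean by 3 SD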); conditions: DAMGO EC20, Fluo-4 calcium flux, at 10 µM; hits give high values
[5] = molecular target: Short transient receptor potential channel 4 (Mus musculus) (UniProt Q9QUQ5); assay: blockers of DAMGO-evoked TRPC4 calcium flux – cell-based, Fluo4, HEK293 TRPC4beta/mu-opioid, confirmation (AID 2636); conditions: at 10 µM; hits give high values
[6] = molecular target: Short transient receptor potential channel 4 (Mus musculus) (UniProt Q9QUQ5); assay: blockers of DAMGO-evoked TRPC4 calcium flux – cell-based, second round, Fluo4, HEK293 TRPC4beta/mu-opioid, 1 µM, confirmation (AID 2637;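 active = calcium signal ratio cut to more than 3 SD under the fully stimulated control mean yet still positive, in both repeats and the primary screen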); conditions: at 1 µM; hits give high values
[7] = molecular target: Short transient receptor potential channel 4 (Mus musculus) (UniProt Q9QUQ5); assay: potentiation of DAMGO-evoked TRPC4 calcium signal – cell-based, HEK293 TRPC4/mu-opioid, Fluo-4 calcium, EC20 DAMGO, dose response (AID 434941;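 active = earlier screen potentiator hit that boosts the TRPC4 ion channel at some dose, with a dose response; inactive = no potentiation, no dose response, or not a prior hit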;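 note: calcium entry triggered by an EC20 dose of DAMGO at the co-expressed mu-opioid receptor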); conditions: HEK293 TRPC4/mu-opioid cells, Fluo-4 calcium fluorescence; series mostly up to 20 µM
[8] = molecular target: Short transient receptor potential channel 4 (Mus musculus) (UniProt Q9QUQ5); assay: block of DAMGO-driven TRPC4 calcium entry – cell-based, HEK293 TRPC4/mu-opioid, Fluo-4 calcium, dose response (AID 434942;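 active = primary screen inhibitor hit that blocks the TRPC4 channel at some tested dose, yielding a dose curve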); conditions: HEK293 TRPC4/mu-opioid cells, DAMGO-evoked Fluo-4 calcium ratio; series mostly up to 20 µM
[9] = molecular target: Short transient receptor potential channel 6 (Mus musculus) (UniProt Q61143); assay: TRPC6 blockade by TRPC4 inhibitor hits – cell-based, HEK293, membrane potential dye, duplicate, selectivity assay for TRPC4 inhibitor project, confirmation (AID 434948;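 active = active in primary screen and both duplicates, each dropping signal beyond three positive-control SD with fluorescence still positive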); conditions: HEK293 TRPC6, membrane potential dye fluorescence, at 10 µM, stimulated with maximal-effect acetylcholine; hits give high values
[10] = molecular target: Short transient receptor potential channel 6 (Mus musculus) (UniProt Q61143); assay: TRPC6 opening by TRPC4 activator hits – cell-based, HEK293, membrane potential dye, duplicate, selectivity assay for TRPC4 activator project, confirmation (AID 434950;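 active = membrane potential signal rise above negative control mean plus 3 SD in both duplicates, also active in the earlier TRPC4 screen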;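 for activation: 0% = buffer only wells and 100% = acetylcholine maximal-effect wells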); conditions: HEK293 TRPC6, membrane potential fluorescence, at 10 µM; activation: hits give high values; outcome: activation
[11] = molecular target: Short transient receptor potential channel 6 (Mus musculus) (UniProt Q61143); assay: positive modulators of mouse TRPC6 channel – HEK293 cells, membrane potential dye, duplicate, selectivity assay for TRPC4 potentiator project, confirmation (AID 434952;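 active = compound raising the membrane signal above positive-control mean plus 3 SD in both repeats, and a primary screen hit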); conditions: HEK293 TRPC6, membrane potential dye fluorescence, at 10 µM, maximal acetylcholine added after compound; hits give high values
[12] = molecular target: Short transient receptor potential channel 4 (Mus musculus) (UniProt Q9QUQ5); assay: calcium flux activators in TRPC4/5HT1a cells, counter-screen for TRPC4 activator project, cell-based, second counter screen, HEK293 TRPC4/5HT1a, Fluo-4 (AID 434977;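 active = calcium signal rise above buffer-control mean plus 5 SD in both duplicates, and also a hit in the primary screen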;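 for activation: plate controls were assay buffer for no effect and maximal serotonin response for full effect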); conditions: Fluo-4 calcium flux, at 10 µM; hits give high values
[13] = serotonin-gated TRPC4 signal block – cell-based, second counter screen, HEK293 TRPC4/5HT1a, Fluo-4, counter-screen for TRPC4 inhibitor project, confirmation (AID 434978;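 active = primary screen active whose calcium signal fell more than 3 SD beyond the full-serotonin control mean in both duplicate plates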;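 note: serotonin given first at submaximal then at maximal dose after compound preincubation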); conditions: Fluo-4 calcium flux, at 10 µM, serotonin added to trigger calcium flux; hits give high values
[14] = system: TRPC4 (mouse), co-expressed with 5HT1a in HEK293; assay: enhancement of serotonin-evoked TRPC4 response – cell-based, second counter screen, HEK293 TRPC4/5HT1a, Fluo-4, counter-screen for TRPC4 potentiator project, confirmation (AID 434979;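 active = signal rise over 3 SD above mean of control wells given weak agonist, in both repeats and first screen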); conditions: Fluo-4 calcium flux, at 10 µM, serotonin added at its EC20 dose; hits give high values
[15] = nonspecific calcium rise without TRPC4 – cell-based, HEK293 mu-opioid receptor line, counter-screen for TRPC4 activator project, confirmation (AID 449723;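 active = hit in primary screen, with calcium signal over 5 SD above buffer well mean in both duplicates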;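 note: counter screen cells carry the mu-opioid receptor alone and lack TRPC4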); conditions: HEK293 mu-opioid cells, Fluo-4 calcium fluorescence, at 10 µM; hits give high values
[16] = nonspecific potentiation of DAMGO calcium response – cell-based, HEK293 mu-opioid receptor line, counter-screen for TRPC4 allosteric potentiator project, confirmation (AID 449724;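 active = calcium signal rise more than 3 SD above the low-dose agonist control mean, in both duplicate plates and the primary screen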); conditions: HEK293 mu-opioid receptor cells, Fluo-4 calcium flux, at 10 µM, compound added before EC20 DAMGO stimulus; hits give high values

Chain of Short transient receptor potential channel 6 (Mus musculus) (Q61143 whole entry, looked up): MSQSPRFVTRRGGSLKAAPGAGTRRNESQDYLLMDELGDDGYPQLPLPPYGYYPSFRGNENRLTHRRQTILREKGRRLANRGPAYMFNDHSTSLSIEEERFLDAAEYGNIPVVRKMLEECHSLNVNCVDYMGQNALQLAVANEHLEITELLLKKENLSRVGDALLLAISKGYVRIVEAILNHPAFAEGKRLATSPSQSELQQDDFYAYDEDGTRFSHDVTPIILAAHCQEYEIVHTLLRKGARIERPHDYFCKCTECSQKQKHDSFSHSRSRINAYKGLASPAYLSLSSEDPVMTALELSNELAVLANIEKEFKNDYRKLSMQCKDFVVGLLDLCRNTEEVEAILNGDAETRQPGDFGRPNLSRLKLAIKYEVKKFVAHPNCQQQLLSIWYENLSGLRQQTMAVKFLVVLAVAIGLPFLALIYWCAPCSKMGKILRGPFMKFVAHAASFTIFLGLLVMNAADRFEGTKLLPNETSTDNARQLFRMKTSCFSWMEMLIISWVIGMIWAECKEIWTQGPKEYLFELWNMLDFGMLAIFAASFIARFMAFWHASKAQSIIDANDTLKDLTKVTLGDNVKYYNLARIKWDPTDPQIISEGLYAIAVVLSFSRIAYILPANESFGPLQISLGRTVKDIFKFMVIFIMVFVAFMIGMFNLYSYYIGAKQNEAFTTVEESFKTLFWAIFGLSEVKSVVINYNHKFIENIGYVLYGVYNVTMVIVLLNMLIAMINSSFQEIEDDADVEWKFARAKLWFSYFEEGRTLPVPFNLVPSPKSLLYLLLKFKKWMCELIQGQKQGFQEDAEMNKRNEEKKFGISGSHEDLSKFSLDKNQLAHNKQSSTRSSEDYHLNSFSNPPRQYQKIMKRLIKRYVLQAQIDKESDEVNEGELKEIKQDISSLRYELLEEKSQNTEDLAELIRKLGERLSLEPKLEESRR
Chain of Short transient receptor potential channel 4 (Mus musculus) (Q9QUQ5 whole entry, looked up): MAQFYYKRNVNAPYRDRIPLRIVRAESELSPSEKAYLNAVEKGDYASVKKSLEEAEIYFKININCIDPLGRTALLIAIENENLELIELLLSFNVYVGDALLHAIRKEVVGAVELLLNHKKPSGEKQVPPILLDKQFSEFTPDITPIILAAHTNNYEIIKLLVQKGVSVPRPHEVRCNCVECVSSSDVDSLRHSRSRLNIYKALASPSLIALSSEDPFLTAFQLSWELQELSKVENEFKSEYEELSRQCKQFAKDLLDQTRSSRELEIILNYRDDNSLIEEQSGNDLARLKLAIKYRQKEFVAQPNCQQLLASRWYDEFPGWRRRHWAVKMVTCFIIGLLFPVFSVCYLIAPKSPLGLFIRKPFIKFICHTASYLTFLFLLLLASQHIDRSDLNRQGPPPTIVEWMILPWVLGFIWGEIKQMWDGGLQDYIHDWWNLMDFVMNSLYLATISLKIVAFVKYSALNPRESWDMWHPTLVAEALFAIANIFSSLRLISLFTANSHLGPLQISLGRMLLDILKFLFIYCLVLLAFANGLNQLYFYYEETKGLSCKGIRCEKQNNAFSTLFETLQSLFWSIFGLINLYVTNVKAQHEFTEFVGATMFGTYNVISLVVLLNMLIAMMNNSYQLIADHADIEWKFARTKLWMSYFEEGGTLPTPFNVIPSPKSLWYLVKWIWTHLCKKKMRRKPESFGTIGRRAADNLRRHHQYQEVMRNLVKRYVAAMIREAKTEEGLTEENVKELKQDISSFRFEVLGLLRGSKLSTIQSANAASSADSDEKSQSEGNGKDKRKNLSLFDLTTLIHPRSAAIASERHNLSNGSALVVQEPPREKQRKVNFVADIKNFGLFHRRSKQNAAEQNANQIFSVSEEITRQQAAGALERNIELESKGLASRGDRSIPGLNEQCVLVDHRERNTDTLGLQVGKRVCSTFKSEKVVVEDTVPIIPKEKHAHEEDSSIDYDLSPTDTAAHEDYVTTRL

O=C(NCCc1cnc[nH]1)c1ccc(-c2ccccc2)cc1
active: activation [1] 109% | activation [10] 59% | activation [12] 17.5%
inactive: outcome [2] | outcome [3] | outcome [4] | outcome [5] | outcome [6] | outcome [7] | outcome [8] | outcome [9] | outcome [11] | outcome [13] | outcome [14] | outcome [15] | outcome [16]

COc1ccc(CC(=O)NCC(c2ccc(OC)cc2)N(C)C)cc1 (centres undefined)
active: activation [1] 200% | activation [2] 95% | activation [10] 46.5%
inactive: outcome [3] | outcome [4] | outcome [5] | outcome [6] | outcome [7] | outcome [8] | outcome [9] | outcome [11] | outcome [12] | outcome [13] | outcome [14] | outcome [15] | outcome [16]

O=C(CN1CCN(c2ncc(C(F)(F)F)cc2Cl)CC1)N1CCN(c2ncc(C(F)(F)F)cc2Cl)CC1
active: activation [1] 128% | activation [12] 42%
inactive: outcome [2] | outcome [3] | outcome [4] | outcome [5] | outcome [6] | outcome [7] | outcome [8] | outcome [9] | outcome [10] | outcome [11] | outcome [13] | outcome [14] | outcome [15] | outcome [16]

CC(=O)NC(CC(=O)NCC(c1ccco1)N(C)C)c1ccccc1 (centres undefined)
active: activation [1] 98% | activation [2] 78%
inactive: outcome [3] | outcome [4] | outcome [5] | outcome [6] | outcome [7] | outcome [8] | outcome [9] | outcome [10] | outcome [11] | outcome [12] | outcome [13] | outcome [14] | outcome [15] | outcome [16]

CN1CCN(Cc2nc3c(c(=O)[nH]c(=O)n3C)n2Cc2c(F)cccc2Cl)CC1
inactive: outcome [4] | outcome [5] | outcome [6] | outcome [7] | outcome [8] | outcome [9] | outcome [11] | outcome [13] | outcome [15] | outcome [16]
active: activation [1] 135% | activation [2] 80% | potentiation [3] 11% | activation [10] 30% | activation [12] 17.9% | potentiation [14] 36.3%

CCCCN(CC)CCNc1c(N2CCN(C(=O)OCC)CC2)c(=O)c1=O
active: activation [1] 155% | activation [10] 30.5%
inactive: outcome [2] | outcome [3] | outcome [4] | outcome [5] | outcome [6] | outcome [7] | outcome [8] | outcome [9] | outcome [11] | outcome [12] | outcome [13] | outcome [14] | outcome [15] | outcome [16]

Cc1noc(C)c1S(=O)(=O)N1CCC(C(=O)NCCCN2CC(C)CC(C)C2)CC1 (centres undefined)
inactive: outcome [3] | outcome [4] | outcome [5] | outcome [6] | outcome [7] | outcome [8] | outcome [9] | outcome [10] | outcome [11] | outcome [13] | outcome [14] | outcome [15] | outcome [16]
active: activation [1] 99% | activation [2] 75% | activation [12] 28.5%

Cc1ccccc1C(=O)NNC(=S)NC(=O)COc1ccccc1
active: activation [1] 180% | activation [12] 127% | activation [15] 43.2%
inactive: outcome [2] | outcome [3] | outcome [4] | outcome [5] | outcome [6] | outcome [7] | outcome [8] | outcome [9] | outcome [10] | outcome [11] | outcome [13] | outcome [14] | outcome [16]

CCc1ccc(C(=O)c2cnc3ccc(OC)cc3c2N2CCN(CC)CC2)cc1
inactive: outcome [2] | outcome [3] | outcome [4] | outcome [5] | outcome [6] | outcome [7] | outcome [8] | outcome [9] | outcome [10] | outcome [11] | outcome [12] | outcome [13] | outcome [14] | outcome [15] | outcome [16]
active: activation [1] 283%

CCOc1ccc(CN2CCNC(=O)C2CC(=O)NCCc2ccccn2)cc1 (centres undefined)
active: activation [1] 145% | activation [12] 49%
inactive: outcome [2] | outcome [3] | outcome [4] | outcome [5] | outcome [6] | outcome [7] | outcome [8] | outcome [9] | outcome [10] | outcome [11] | outcome [13] | outcome [14] | outcome [15] | outcome [16]

CC(C)(C)c1cc(O)c(C(C)(C)C)cc1O
active: activation [1] 100% | activation [12] 55.9% | activation [15] 47.1%
inactive: outcome [2] | outcome [3] | outcome [4] | outcome [5] | outcome [6] | outcome [7] | outcome [8] | outcome [9] | outcome [10] | outcome [11] | outcome [13] | outcome [14] | outcome [16]

CCN1CCN(c2ccc(S(=O)(=O)N3CCOCC3)cc2NC(=O)c2ccccc2SC)CC1
inactive: outcome [3] | outcome [4] | outcome [5] | outcome [6] | outcome [7] | outcome [8] | outcome [9] | outcome [10] | outcome [11] | outcome [13] | outcome [14] | outcome [15] | outcome [16]
active: activation [1] 316% | activation [2] 110% | activation [12] 81.4%

O=c1c(Cc2ccccc2)c(O)ccn1CCc1cnc[nH]1
active: activation [1] 134% | activation [12] 39.3%
inactive: outcome [2] | outcome [3] | outcome [4] | outcome [5] | outcome [6] | outcome [7] | outcome [8] | outcome [9] | outcome [10] | outcome [11] | outcome [13] | outcome [14] | outcome [15] | outcome [16]

CCc1cc(OCCN(C)C)ccc1Cl
active: activation [1] 93% | potentiation [3] 47% | activation [10] 39.5% | activation [12] 19.9% | potentiation [14] 37.3%
inactive: outcome [2] | outcome [4] | outcome [5] | outcome [6] | outcome [7] | outcome [8] | outcome [9] | outcome [11] | outcome [13] | outcome [15] | outcome [16]

— PubChem BioAssay
